Consider four compounds from PubChem BioAssay (EPA / NIEHS).

Several values for one entry are separate records, joined by “and”; a condition that tells them apart may be missing. Identical values can stand only once. Inconclusive results are not listed. Some compounds were tested as several samples or in several runs, with calls that do not always agree. Activity calls are given as the source filed them. How the source made its calls, unless noted: active means hit-call score of the fitted dose curve at least 0.9, where 1 is the maximum; inactive means score below 0.9.

A short description of assay [1]: ATG_NFI_CIS: Attagene CIS-FACTORIAL HepG2 Assay for human Nuclear Factor I (NFI) (AID 2282989). The conditions noted are these: HepG2 cis-regulatory reporter, NFI response element transcription; actives raise or lower the signal. A digest of the protocol:
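Reporter transcription driven by endogenous transcription factors in HepG2 cells; 24 h treatment. Quantitation by labelled RT-PCR fragments on capillary electrophoresis, gain- or loss-of-signal relative to DMSO.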

Assay [2] addresses Myc proto-oncogene protein (Homo sapiens) (UniProt P01106). As to the kind of experiment: ATG_Myc_CIS: Attagene CIS-FACTORIAL HepG2 Assay for human Myelocytomatosis (Myc) Proto-Oncogene Transcription Factor (AID 2282990). The conditions noted are these: HepG2, Attagene cis-reporter transcription factor activity; actives raise or lower the signal. A digest of the protocol:
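HepG2 cells transiently transfected with multiple cis-promoter-driven reporter transcription units, so endogenous TF activity is read. After 24 h compound exposure, reporter mRNA was quantified by RT-PCR, 6-FAM labelling, HpaI digestion and capillary electrophoresis; bidirectional fit versus DMSO.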

Assay [3] is described as follows: ATG_NF_kB_CIS: Attagene CIS-FACTORIAL HepG2 Assay for human Nuclear Factor Kappa B (NF-kB) (AID 2282991). The conditions noted are these: HepG2 Attagene cis-factorial NF-kB reporter mRNA; actives raise or lower the signal. A digest of the protocol: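 Read-out: reporter transcript levels quantified by RT-PCR plus capillary electrophoresis of 6-FAM-labelled, HpaI-cut fragments. Transfected HepG2 cells, 24 h compound exposure, endogenous NF-kB-driven cis element; gain or loss scored versus DMSO.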

Assay [4] is described as follows: ATG_NRF2_ARE_CIS: Attagene CIS-FACTORIAL HepG2 Assay for human Nuclear Factor Erythroid 2 Related Factor 2 (NFR2) response to Antioxidant Response Elements (ARE) (AID 2282992).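 On AC50: reporter mRNA level measured by RT-PCR and capillary electrophoresis fluorescence.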 The conditions noted are these: HepG2 Attagene ARE/NRF2 reporter, transcription factor activity; actives raise or lower the signal. A digest of the protocol: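 Fluorescence intensity of reporter-specific cDNA fragments, separated by capillary electrophoresis, reflects mRNA induction in transfected HepG2 cells at 24 h. Activity is fitted bidirectionally, DMSO serving as baseline.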

Assay [5] can be described thus: ATG_Oct_MLP_CIS: Attagene CIS-FACTORIAL HepG2 Assay for human Octamer-Binding Transcription Factor (Oct) (AID 2282993). The conditions noted are these: HepG2 Attagene cis-factorial Oct reporter, mRNA; actives raise or lower the signal. The procedure, abridged:
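Transfected HepG2 cells, 24 h treatment. Reporter mRNA quantified by RT-PCR–capillary electrophoresis; bidirectional fitting against DMSO.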

Assay [6] addresses Cellular tumor antigen p53 (Homo sapiens) (UniProt P04637). The assay can be described thus: ATG_p53_CIS: Attagene CIS-FACTORIAL HepG2 Assay for human p53 Transcription Factor (AID 2282994). The conditions noted are these: HepG2 p53 cis-element reporter, Attagene mRNA; actives raise or lower the signal. A digest of the protocol:
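Transiently transfected HepG2 (multiple cis reporter transcription units); exposure 24 h; reporter RNA via RT-PCR, 6-FAM extension, 2 h HpaI digest at 37 C, CE detection; DMSO baseline.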

The nature of assay [7]: BSK_3C_TissueFactor: BioMAP Diversity Plus: 3C Assay for Tissue Factor Biomarker Activity (AID 2282997). The conditions noted are these: BioMAP 3C HUVEC, tissue factor biomarker readout; actives raise or lower the signal. A digest of the protocol:
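After a 24 h chemical exposure of primary human umbilical vein endothelial cells, Tissue Factor levels were quantified by ELISA.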

Assay [8] can be described thus: BSK_3C_uPAR: BioMAP Diversity Plus: 3C Assay for Urokinase-type plasminogen activator receptor (uPAR) Biomarker Activity (AID 2282998). The conditions noted are these: BioMAP 3C HUVEC, uPAR biomarker ELISA; actives raise or lower the signal. A digest of the protocol:
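Readout: ELISA for surface uPAR. System: human umbilical vein endothelial primary cells, 24 h after chemical exposure. Analysis: bidirectional fit, DMSO baseline.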

Assay [9] is described as follows: BSK_3C_VCAM1: BioMAP Diversity Plus: 3C Assay for Vascular cell adhesion molecule 1 (VCAM1) Biomarker Activity (AID 2282999). The conditions noted are these: BioMAP 3C HUVEC, VCAM1 ELISA, cytokine-stimulated; actives raise or lower the signal. A digest of the protocol: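 Vascular primary endothelium (human umbilical vein) was exposed to chemicals and assayed 24 h later. VCAM-1 levels came from ELISA, with DMSO serving as baseline for bidirectional fitting.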

Assay [10] in a line: BSK_4H_Eotaxin3: BioMAP Diversity Plus: 4H Assay for Eotaxin 3 Biomarker Activity (AID 2283000). The conditions noted are these: primary human endothelial cells (HUVEC); actives raise or lower the signal. The procedure, abridged:
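Chemicals were added to human umbilical vein endothelium cultures, and Eotaxin-3 was quantified by ELISA at 24 h. Values were derived by bidirectional fitting with DMSO serving as negative control and activity baseline.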

Assay [11] concerns the target human Peroxisome Proliferator-activated Receptor alpha (PPARa), PPARA (gene 5465) (UniProt Q07869). As to the kind of experiment: ATG_PPARa_TRANS: Attagene TRANS-FACTORIAL HepG2 Assay for human Peroxisome Proliferator-activated Receptor alpha (PPARa) (AID 2283001; active means hit-call score of the fitted dose curve at least 0.9, where 1 is the maximum;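 on AC50: potency for gain of reporter signal over DMSO so agonist or activator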). The procedure, abridged:
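Cells (HepG2) are transfected with multiple reporter transcription units, exposed to chemical for 24 h, then total RNA is reverse-transcribed and amplified. Labelled products are quantified by capillary electrophoresis; induction is referenced to DMSO.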

Read-out in assay [12]: Intercellular Adhesion Molecule 1 (ICAM1), ICAM1 (gene 3383)
As to the kind of experiment: BSK_3C_ICAM1: BioMAP Diversity Plus: 3C Assay for Intercellular Adhesion Molecule 1 (ICAM1) Biomarker Activity (AID 2283003). The conditions noted are these: primary human endothelial cells (HUVEC); actives raise or lower the signal. A digest of the protocol:
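ELISA readout of ICAM1 in human umbilical vein endothelial cells in the 3C system, taken 24 h post-dose. Gain or loss of signal versus DMSO was fitted in both directions, with SRB total-protein staining run in parallel.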

Assay [13] can be described thus: BSK_3C_Proliferation: Cell Proliferation Assessment in the BioMAP Diversity Plus: 3C Assay (AID 2283006).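 Further: potency may reflect either rise or fall in cell number versus DMSO.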 The conditions noted are these: primary human endothelial cells (HUVEC). The procedure, abridged: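 Proliferation as total protein: sulforhodamine B (0.1%) stain of TCA-fixed subconfluent human umbilical vein endothelial cells, absorbance 560 nm, 48 h after dosing. Activity fitted in both directions against DMSO baseline.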

In assay [14] the target is Peroxisome proliferator-activated receptor gamma (Homo sapiens) (UniProt P37231). The assay can be described thus: ATG_PPARg_TRANS: Attagene TRANS-FACTORIAL HepG2 Assay for human Peroxisome Proliferator-activated Receptor-gamma (PPARg) (AID 2283007; active means hit-call score of the fitted dose curve at least 0.9, where 1 is the maximum). The procedure, abridged:
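Read-out: reporter mRNA induction, detected by fluorescence after RT-PCR and capillary electrophoresis. Transiently transfected human HepG2 liver cells carrying a chimeric NR-Gal4 construct were dosed for 24 h; activity was fitted upward relative to DMSO.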

Assay [15] has as its target human RAR-related Orphan Receptor beta (RORb), RORB (gene 6096) (UniProt Q92753). The assay can be described thus: ATG_RORb_TRANS: Attagene TRANS-FACTORIAL HepG2 Assay for human RAR-related Orphan Receptor beta (RORb) (AID 2283010; active means hit-call score of the fitted dose curve at least 0.9, where 1 is the maximum). A digest of the protocol: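 Read-out is reporter mRNA induction, quantified by RT-PCR with fluorescent capillary electrophoresis, 24 h post-dose in transiently transfected HepG2 expressing exogenous NR-Gal4 chimera. Activity fitted upward versus DMSO.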

For assay [16], the target named is human Peroxisome Proliferator-activated Receptor delta (PPARd), PPARD (gene 5467) (UniProt Q03181). As to the kind of experiment: ATG_PPARd_TRANS: Attagene TRANS-FACTORIAL HepG2 Assay for human Peroxisome Proliferator-activated Receptor delta (PPARd) (AID 2283002; active means hit-call score of the fitted dose curve at least 0.9, where 1 is the maximum). A digest of the protocol: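 HepG2 cells transiently transfected with multiplexed GAL4-UAS reporter units and exogenous chimeric NR-Gal4 proteins; 24 h compound exposure. Reporter mRNA measured by RT-PCR, 6-FAM labelling, HpaI digestion and capillary electrophoresis; gain of signal versus DMSO.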

The target of assay [17] is Retinoic acid receptor alpha (Homo sapiens) (UniProt P10276). As to the kind of experiment: ATG_RARa_TRANS: Attagene TRANS-FACTORIAL HepG2 Assay for human Retinoic Acid Receptor alpha (RARa) (AID 2283005; active means hit-call score of the fitted dose curve at least 0.9, where 1 is the maximum). A digest of the protocol: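 HepG2 cells transiently transfected with multiple reporter units expressing chimeric RARα-GAL4 fusion, with GAL4-UAS-driven reporters. After 24 h compound exposure, reporter mRNA induction quantified by RT-PCR and capillary electrophoresis with fluorescent labeling; gain-of-signal fitted relative to DMSO control.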

The target in assay [18] is human Retinoic Acid Receptor gamma (RARg), RARG (gene 5916) (UniProt P13631). The assay can be described thus: ATG_RARg_TRANS: Attagene TRANS-FACTORIAL HepG2 Assay for human Retinoic Acid Receptor gamma (RARg) (AID 2283009; active means hit-call score of the fitted dose curve at least 0.9, where 1 is the maximum). The procedure, abridged: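 Transactivation of exogenous RARg-Gal4 fusion measured as reporter transcript induction after 24 h in transfected HepG2 cells. RNA reverse-transcribed, amplified, fluorescently labeled and resolved by capillary electrophoresis; increase relative to DMSO.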

Assay [19] concerns the target Nuclear receptor subfamily 1 group I member 2 (Homo sapiens) (UniProt O75469). The assay can be described thus: ATG_PXR_TRANS: Attagene TRANS-FACTORIAL HepG2 Assay for human Pregnane X Receptor (PXR) (AID 2283008; active means hit-call score of the fitted dose curve at least 0.9, where 1 is the maximum). The procedure, abridged:
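Transient HepG2 transfectants carrying multiplexed reporter transcription units; PXR activity read through a Gal4 chimera. 24 h exposure. RT-PCR/CE fluorescence; upward curve fit referenced to DMSO.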

Sequence of Myc proto-oncogene protein (Homo sapiens) (P01106 whole entry, looked up): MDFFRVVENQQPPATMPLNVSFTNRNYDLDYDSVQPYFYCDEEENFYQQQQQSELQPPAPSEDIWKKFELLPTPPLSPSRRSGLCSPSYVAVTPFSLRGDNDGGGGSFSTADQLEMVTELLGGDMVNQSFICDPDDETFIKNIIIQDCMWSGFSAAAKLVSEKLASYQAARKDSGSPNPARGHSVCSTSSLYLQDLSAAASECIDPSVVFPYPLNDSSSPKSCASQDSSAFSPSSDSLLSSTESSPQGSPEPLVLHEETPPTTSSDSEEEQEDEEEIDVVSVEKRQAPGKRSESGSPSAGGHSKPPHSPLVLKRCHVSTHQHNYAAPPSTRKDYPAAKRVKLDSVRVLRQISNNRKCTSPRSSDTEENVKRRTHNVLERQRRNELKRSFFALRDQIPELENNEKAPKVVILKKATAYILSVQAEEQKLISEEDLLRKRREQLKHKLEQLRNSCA
Sequence of Cellular tumor antigen p53 (Homo sapiens) (P04637 whole entry, looked up): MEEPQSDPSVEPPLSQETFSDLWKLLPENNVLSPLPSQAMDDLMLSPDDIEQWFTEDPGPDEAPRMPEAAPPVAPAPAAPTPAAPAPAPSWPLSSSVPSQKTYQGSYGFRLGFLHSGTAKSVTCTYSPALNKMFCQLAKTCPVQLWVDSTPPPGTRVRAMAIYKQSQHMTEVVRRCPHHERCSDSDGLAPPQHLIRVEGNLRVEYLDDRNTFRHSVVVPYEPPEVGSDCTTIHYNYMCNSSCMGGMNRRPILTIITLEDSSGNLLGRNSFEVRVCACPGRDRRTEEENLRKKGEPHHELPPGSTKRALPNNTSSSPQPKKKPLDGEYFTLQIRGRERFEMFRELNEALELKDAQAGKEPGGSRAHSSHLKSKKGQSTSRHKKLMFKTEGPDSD
Sequence of human Peroxisome Proliferator-activated Receptor alpha (PPARa), PPARA (gene 5465) (Q07869 whole entry, looked up): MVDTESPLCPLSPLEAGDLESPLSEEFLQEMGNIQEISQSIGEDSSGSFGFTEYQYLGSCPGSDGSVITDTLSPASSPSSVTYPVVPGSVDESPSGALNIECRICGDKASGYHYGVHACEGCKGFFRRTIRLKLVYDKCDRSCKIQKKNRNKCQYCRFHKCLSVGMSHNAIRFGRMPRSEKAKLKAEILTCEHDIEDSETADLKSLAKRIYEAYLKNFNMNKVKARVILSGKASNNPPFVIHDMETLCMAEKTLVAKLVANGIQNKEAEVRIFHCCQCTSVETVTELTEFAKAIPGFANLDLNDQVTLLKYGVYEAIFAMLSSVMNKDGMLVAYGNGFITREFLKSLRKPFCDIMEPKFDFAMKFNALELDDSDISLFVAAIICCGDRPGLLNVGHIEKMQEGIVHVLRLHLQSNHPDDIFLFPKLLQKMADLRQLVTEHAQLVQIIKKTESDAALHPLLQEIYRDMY
Sequence of human RAR-related Orphan Receptor beta (RORb), RORB (gene 6096) (Q92753 whole entry, looked up, the tested form may be a part): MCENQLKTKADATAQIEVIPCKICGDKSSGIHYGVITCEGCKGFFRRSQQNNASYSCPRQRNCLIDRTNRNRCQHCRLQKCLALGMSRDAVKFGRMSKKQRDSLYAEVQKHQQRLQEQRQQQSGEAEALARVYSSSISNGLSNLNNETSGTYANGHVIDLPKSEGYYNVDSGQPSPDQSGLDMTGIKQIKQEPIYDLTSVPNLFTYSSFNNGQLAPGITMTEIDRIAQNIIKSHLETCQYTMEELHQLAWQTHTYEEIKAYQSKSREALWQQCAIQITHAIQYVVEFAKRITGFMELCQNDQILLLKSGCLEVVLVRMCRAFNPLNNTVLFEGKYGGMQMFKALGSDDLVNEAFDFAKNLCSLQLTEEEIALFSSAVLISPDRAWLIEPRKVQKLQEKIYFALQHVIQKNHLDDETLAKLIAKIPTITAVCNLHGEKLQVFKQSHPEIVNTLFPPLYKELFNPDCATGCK
Sequence of Peroxisome proliferator-activated receptor gamma (Homo sapiens) (P37231 whole entry, looked up, the tested form may be a part): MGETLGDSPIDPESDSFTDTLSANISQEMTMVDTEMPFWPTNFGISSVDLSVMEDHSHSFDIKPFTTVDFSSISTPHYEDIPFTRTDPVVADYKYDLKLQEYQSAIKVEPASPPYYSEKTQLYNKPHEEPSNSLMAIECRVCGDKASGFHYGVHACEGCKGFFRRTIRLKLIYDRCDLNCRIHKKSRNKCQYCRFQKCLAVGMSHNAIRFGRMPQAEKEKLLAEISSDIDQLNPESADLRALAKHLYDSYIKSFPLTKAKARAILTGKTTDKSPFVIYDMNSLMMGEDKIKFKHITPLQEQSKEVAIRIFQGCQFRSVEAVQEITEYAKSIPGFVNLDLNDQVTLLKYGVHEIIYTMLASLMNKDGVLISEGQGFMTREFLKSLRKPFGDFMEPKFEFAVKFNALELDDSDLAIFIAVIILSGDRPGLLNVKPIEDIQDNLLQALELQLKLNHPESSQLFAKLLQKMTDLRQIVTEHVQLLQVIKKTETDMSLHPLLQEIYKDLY
Sequence of Nuclear receptor subfamily 1 group I member 2 (Homo sapiens) (O75469 whole entry, looked up, the tested form may be a part): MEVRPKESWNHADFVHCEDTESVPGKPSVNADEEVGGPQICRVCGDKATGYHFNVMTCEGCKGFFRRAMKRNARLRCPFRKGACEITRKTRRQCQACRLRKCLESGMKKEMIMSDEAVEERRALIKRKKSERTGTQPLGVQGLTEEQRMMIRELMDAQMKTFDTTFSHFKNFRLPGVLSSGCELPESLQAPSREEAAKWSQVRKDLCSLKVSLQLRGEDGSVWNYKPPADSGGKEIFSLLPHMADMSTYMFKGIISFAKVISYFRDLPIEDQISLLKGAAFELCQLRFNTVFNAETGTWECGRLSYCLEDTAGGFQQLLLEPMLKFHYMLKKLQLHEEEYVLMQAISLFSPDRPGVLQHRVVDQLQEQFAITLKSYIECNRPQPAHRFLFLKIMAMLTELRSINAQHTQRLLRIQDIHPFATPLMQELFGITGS
Sequence of Retinoic acid receptor alpha (Homo sapiens) (P10276 whole entry, looked up, the tested form may be a part): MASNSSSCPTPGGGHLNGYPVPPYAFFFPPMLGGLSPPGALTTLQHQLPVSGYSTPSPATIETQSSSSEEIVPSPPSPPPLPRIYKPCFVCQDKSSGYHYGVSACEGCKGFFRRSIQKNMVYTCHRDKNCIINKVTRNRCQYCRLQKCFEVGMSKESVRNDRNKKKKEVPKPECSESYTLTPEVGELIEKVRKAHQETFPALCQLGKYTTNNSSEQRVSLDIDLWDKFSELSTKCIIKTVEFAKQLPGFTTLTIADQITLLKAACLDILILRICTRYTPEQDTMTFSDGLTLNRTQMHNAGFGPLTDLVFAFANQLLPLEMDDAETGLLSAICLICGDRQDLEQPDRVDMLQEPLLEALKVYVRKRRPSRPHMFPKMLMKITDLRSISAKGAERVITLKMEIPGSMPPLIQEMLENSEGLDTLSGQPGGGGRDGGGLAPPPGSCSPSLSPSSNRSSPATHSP
Sequence of human Peroxisome Proliferator-activated Receptor delta (PPARd), PPARD (gene 5467) (Q03181 whole entry, looked up, the tested form may be a part): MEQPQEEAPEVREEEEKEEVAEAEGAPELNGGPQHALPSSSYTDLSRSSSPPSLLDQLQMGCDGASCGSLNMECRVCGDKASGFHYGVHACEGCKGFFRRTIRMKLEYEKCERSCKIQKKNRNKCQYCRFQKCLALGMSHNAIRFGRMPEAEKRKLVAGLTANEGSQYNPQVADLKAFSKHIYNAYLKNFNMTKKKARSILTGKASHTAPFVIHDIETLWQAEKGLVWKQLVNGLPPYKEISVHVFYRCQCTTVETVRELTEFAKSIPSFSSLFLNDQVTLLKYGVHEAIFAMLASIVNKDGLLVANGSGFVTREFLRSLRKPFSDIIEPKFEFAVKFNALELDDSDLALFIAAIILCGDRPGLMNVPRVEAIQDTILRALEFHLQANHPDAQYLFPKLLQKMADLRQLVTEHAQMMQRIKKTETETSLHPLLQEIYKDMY
Sequence of human Retinoic Acid Receptor gamma (RARg), RARG (gene 5916) (P13631 whole entry, looked up, the tested form may be a part): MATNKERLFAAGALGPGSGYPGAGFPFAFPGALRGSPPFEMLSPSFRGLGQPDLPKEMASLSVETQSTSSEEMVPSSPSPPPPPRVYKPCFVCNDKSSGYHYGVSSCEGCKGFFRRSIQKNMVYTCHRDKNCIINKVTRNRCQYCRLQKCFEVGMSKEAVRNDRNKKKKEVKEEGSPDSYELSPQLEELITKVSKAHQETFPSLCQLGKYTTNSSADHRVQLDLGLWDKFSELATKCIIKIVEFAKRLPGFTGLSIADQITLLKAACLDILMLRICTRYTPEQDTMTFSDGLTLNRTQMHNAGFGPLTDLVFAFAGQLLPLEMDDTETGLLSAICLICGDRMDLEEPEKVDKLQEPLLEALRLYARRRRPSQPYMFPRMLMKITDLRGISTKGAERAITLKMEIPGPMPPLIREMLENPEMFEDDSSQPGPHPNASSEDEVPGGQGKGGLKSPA

For the compound `O=C1C=CC(=O)c2ccccc21`, the compound was called inactive in assay [1], in [2], in assay [3], in [5], in [6] and in [11]. The result in assay [15] was inactive. Besides, the AC50 in assay [4] is 2.23 µM (active); in assay [7], 1.93 µM (active); in [8] it was 1.7 µM (active); in [9] it was 3.48 µM (active); in assay [10] it was 2.17 µM (active); in assay [12], 5.9 µM (active). Further, the AC50 is 0.46 µM (active) in [13] and 5.98 µM (active) in assay [14].

For the compound `O=S1(=O)OC(c2cc(Br)c(O)c(Br)c2)(c2cc(Br)c(O)c(Br)c2)c2ccccc21`, the compound was classed as inactive in assay [1], in assay [2], in assay [5], in [11], in [16] and in [17]. Further, the compound was classed as inactive in [18] and in [15]. Besides, the half-maximal activity concentration (AC50) in assay [3] was 93 µM (active); in assay [4], 60.1 µM (active); in [6] it was 126 µM (active); in assay [14], 36.9 µM (active).

For the compound `O=c1oc2ccccc2c(O)c1C(CC(O)c1ccc(-c2ccc(Br)cc2)cc1)c1ccccc1` (stereo not given), the result in [1], in assay [2], in assay [3], in assay [4], in assay [5] and in assay [11] was inactive. In assay [15], the result was inactive. Further, the AC50 is 48.4 µM (active) in [3]; 7.57 µM (active) in [4]; 40.9 µM (active) in [5]; 53.2 µM (active) and 21.3 µM (active) in [6]; 12.7 µM (active) in assay [7]; 5.92 µM (active) in assay [8]. Moreover, the AC50 in assay [9] is 21.6 µM (active); in assay [10], 16.9 µM (active); in assay [11], 25.3 µM (active); in [12] it was 27.2 µM (active); in [13], 6.58 µM (active); in assay [14], 3.95 µM (active) and 676 nM (active). Also, the AC50 in assay [19] was 5.19 µM (active) and 7.74 µM (active).

Regarding `O=C(Nc1ccc(Br)cc1)c1cc(Br)cc(Br)c1O`, the AC50 in assay [1] was 2.27 µM (active); in [4] it was 2.91 µM (active); in [5], 5.3 µM (active); in [6], 100 µM (active); in [11], 4.97 µM (active); in assay [14], 11.7 µM (active). Further, the AC50 in [19] was 4.69 µM (active). In addition, the outcome in assay [2], in assay [3], in assay [16], in assay [17], in assay [18] and in [15] was inactive.
